# Assay results: ChEMBL document CHEMBL2218924, “A broad activity screen in support of a chemogenomic map for kinase signalling research and drug discovery” (Biochem J, 2013)
# Experiments:
# [1] = target: Death-associated protein kinase 1 (Homo sapiens) (UniProt P53355); settings: at 10 µM
# [2] = target: T1, Myotonin-protein kinase (Homo sapiens) (UniProt Q09013); settings: at 1 µM
# T1 sequence (whole entry): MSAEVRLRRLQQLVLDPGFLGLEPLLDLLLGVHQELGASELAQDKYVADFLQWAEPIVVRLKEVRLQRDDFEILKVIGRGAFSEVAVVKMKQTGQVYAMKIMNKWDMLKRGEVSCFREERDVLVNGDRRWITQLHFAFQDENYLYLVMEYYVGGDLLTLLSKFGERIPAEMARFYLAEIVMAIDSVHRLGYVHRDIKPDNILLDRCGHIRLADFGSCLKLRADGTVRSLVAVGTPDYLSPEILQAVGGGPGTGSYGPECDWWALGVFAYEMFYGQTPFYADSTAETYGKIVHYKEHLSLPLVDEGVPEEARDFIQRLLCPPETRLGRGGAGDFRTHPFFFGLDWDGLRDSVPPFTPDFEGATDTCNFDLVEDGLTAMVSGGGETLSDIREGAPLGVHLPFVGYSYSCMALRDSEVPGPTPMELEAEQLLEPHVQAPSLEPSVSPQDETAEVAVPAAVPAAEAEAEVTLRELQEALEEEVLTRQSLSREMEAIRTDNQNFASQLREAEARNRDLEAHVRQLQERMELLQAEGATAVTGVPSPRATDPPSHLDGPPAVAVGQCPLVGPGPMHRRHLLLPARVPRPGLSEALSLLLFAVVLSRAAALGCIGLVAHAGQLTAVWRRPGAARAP
# [3] = target: T2, Serine/threonine-protein kinase 17A (Homo sapiens) (UniProt Q9UEE5); settings: at 1 µM
# T2 sequence (whole entry): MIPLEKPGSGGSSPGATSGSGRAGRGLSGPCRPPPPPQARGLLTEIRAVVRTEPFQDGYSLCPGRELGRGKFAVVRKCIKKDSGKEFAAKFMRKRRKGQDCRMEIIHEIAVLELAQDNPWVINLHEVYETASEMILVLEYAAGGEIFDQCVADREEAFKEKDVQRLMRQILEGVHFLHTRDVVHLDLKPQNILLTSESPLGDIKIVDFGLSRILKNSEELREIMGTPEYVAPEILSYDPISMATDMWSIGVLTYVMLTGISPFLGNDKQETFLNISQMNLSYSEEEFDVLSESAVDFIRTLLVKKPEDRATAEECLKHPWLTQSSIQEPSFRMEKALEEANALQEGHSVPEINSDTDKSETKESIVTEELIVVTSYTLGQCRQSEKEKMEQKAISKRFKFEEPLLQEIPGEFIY
# [4] = target: T2, Serine/threonine-protein kinase 17A (Homo sapiens); settings: at 10 µM
# [5] = target: T3, Ephrin type-A receptor 1 (Homo sapiens) (UniProt P21709); settings: at 1 µM
# T3 sequence (whole entry): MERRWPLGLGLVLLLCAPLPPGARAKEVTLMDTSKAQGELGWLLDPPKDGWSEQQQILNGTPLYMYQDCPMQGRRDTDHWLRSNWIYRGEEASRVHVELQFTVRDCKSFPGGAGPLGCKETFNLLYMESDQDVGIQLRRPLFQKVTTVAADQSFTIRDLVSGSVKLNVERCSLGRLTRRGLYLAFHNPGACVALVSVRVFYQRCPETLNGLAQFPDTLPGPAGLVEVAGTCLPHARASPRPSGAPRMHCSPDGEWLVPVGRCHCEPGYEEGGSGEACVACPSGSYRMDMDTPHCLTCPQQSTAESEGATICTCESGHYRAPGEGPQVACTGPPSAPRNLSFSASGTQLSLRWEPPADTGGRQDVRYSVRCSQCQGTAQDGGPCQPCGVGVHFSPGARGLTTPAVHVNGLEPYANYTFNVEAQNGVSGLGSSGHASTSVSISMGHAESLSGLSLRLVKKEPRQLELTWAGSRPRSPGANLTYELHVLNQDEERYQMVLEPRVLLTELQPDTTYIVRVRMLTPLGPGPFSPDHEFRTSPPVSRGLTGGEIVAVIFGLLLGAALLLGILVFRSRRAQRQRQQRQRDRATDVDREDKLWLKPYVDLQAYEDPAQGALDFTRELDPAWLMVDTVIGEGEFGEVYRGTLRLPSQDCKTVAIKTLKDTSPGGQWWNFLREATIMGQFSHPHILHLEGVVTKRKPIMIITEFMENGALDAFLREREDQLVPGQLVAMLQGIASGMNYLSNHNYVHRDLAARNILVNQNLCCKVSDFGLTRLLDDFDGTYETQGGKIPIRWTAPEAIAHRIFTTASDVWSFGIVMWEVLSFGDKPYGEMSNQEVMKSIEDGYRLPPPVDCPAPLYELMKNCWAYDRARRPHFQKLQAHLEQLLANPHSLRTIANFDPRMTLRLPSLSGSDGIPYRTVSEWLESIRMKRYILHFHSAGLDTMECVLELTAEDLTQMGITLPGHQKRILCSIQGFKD
# [6] = target: T3, Ephrin type-A receptor 1 (Homo sapiens); settings: at 10 µM
# [7] = target: T1, Myotonin-protein kinase (Homo sapiens); settings: at 10 µM
# [8] = target: T4, Dual specificity tyrosine-phosphorylation-regulated kinase 2 (Homo sapiens) (UniProt Q92630); settings: at 1 µM
# T4 sequence (whole entry): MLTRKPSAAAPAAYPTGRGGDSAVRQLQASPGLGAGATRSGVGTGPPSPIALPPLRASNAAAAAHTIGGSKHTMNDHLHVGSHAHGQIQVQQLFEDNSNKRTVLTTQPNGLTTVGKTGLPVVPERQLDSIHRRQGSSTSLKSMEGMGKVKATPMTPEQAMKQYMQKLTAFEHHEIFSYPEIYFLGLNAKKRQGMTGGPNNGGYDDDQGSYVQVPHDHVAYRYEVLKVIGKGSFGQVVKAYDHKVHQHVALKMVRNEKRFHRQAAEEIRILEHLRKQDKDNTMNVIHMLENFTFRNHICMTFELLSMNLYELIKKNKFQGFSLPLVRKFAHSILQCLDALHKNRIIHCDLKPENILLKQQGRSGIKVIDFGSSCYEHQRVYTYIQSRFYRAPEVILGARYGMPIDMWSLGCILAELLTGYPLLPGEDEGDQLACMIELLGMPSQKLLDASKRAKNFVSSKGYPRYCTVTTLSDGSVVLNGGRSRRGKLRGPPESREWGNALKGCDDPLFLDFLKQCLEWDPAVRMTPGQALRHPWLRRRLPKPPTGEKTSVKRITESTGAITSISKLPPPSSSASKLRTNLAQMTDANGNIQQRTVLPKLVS
# [9] = target: T4, Dual specificity tyrosine-phosphorylation-regulated kinase 2 (Homo sapiens); settings: at 10 µM
# [10] = target: T5, Serine/threonine-protein kinase DCLK2 (Homo sapiens) (UniProt Q8N568); settings: at 1 µM
# T5 sequence (whole entry): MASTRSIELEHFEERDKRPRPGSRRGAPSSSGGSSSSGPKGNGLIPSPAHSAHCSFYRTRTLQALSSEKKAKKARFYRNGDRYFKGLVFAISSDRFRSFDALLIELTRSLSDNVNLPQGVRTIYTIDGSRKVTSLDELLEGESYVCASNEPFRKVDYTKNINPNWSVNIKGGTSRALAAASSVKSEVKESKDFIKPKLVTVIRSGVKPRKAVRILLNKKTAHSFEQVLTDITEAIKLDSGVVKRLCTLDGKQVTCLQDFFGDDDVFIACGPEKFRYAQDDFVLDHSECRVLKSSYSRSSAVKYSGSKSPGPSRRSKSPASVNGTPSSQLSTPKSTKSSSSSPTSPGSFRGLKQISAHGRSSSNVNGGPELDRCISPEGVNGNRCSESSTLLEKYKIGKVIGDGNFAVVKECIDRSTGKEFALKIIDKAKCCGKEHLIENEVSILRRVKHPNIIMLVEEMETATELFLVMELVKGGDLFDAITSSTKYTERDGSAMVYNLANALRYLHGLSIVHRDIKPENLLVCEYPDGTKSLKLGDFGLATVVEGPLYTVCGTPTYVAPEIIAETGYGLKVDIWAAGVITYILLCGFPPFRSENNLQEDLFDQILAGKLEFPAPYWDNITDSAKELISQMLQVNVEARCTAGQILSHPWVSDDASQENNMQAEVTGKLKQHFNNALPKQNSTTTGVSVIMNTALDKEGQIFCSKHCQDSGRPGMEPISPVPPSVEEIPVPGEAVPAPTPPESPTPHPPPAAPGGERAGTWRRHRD
# [11] = target: T5, Serine/threonine-protein kinase DCLK2 (Homo sapiens); settings: at 10 µM
# [12] = target: T6, Discoidin domain-containing receptor 2 (Homo sapiens) (UniProt Q16832); settings: at 1 µM
# T6 sequence (whole entry): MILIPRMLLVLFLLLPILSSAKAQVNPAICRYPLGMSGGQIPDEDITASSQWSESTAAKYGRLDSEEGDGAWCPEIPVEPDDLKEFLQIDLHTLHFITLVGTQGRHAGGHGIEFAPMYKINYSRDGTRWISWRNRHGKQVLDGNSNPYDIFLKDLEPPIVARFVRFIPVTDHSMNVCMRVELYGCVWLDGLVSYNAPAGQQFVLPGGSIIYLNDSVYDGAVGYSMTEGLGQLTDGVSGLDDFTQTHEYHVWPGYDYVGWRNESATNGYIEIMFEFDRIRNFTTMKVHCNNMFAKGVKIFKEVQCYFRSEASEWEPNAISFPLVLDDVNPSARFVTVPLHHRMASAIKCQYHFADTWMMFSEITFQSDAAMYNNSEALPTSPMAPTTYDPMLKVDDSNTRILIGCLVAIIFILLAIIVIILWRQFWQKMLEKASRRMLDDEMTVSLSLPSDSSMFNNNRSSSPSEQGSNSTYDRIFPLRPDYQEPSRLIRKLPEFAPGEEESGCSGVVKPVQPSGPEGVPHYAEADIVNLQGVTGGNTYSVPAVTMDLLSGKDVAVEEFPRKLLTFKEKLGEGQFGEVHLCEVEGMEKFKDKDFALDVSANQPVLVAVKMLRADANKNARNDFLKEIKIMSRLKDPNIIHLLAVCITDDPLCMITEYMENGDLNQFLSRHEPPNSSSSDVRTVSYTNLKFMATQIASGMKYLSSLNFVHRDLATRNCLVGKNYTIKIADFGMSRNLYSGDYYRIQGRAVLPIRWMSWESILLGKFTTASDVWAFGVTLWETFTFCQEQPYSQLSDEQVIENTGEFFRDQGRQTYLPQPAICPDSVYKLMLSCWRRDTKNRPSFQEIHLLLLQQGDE
# [13] = target: Epidermal growth factor receptor (Homo sapiens) (UniProt P00533); settings: at 1 µM
# [14] = target: Ephrin type-A receptor 2 (Homo sapiens) (UniProt P29317); settings: at 10 µM
# [15] = target: Ephrin type-A receptor 2 (Homo sapiens) (UniProt P29317); settings: at 1 µM
# [16] = target: T6, Discoidin domain-containing receptor 2 (Homo sapiens); settings: at 10 µM
# Ephrin type-A receptor 2 (Homo sapiens), sequence (P29317 whole entry, the tested form may be a part): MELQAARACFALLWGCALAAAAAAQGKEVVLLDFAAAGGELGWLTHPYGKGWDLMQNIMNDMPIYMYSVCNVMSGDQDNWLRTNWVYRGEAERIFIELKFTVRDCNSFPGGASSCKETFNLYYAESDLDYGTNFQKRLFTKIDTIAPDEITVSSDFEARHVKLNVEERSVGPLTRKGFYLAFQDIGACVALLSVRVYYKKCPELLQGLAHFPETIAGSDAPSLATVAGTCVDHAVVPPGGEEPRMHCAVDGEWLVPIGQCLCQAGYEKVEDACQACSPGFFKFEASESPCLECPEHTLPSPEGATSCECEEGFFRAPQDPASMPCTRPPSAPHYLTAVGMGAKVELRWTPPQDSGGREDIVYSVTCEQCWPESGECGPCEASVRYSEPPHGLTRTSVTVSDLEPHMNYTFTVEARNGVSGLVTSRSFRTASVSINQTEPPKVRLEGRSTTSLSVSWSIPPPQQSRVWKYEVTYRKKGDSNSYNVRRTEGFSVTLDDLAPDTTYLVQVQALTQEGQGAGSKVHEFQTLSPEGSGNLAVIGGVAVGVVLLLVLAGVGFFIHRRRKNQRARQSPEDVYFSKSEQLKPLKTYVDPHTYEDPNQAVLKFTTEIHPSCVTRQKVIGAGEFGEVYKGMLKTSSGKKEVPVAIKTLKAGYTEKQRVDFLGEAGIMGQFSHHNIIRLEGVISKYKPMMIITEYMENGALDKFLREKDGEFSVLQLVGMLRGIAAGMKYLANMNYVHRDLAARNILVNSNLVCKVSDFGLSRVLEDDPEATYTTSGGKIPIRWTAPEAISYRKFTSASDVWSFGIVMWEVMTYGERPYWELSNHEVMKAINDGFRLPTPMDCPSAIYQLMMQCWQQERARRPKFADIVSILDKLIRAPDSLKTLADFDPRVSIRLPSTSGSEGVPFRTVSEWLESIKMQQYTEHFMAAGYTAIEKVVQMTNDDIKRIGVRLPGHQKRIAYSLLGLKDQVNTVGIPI
# Death-associated protein kinase 1 (Homo sapiens), sequence (P53355 whole entry, looked up): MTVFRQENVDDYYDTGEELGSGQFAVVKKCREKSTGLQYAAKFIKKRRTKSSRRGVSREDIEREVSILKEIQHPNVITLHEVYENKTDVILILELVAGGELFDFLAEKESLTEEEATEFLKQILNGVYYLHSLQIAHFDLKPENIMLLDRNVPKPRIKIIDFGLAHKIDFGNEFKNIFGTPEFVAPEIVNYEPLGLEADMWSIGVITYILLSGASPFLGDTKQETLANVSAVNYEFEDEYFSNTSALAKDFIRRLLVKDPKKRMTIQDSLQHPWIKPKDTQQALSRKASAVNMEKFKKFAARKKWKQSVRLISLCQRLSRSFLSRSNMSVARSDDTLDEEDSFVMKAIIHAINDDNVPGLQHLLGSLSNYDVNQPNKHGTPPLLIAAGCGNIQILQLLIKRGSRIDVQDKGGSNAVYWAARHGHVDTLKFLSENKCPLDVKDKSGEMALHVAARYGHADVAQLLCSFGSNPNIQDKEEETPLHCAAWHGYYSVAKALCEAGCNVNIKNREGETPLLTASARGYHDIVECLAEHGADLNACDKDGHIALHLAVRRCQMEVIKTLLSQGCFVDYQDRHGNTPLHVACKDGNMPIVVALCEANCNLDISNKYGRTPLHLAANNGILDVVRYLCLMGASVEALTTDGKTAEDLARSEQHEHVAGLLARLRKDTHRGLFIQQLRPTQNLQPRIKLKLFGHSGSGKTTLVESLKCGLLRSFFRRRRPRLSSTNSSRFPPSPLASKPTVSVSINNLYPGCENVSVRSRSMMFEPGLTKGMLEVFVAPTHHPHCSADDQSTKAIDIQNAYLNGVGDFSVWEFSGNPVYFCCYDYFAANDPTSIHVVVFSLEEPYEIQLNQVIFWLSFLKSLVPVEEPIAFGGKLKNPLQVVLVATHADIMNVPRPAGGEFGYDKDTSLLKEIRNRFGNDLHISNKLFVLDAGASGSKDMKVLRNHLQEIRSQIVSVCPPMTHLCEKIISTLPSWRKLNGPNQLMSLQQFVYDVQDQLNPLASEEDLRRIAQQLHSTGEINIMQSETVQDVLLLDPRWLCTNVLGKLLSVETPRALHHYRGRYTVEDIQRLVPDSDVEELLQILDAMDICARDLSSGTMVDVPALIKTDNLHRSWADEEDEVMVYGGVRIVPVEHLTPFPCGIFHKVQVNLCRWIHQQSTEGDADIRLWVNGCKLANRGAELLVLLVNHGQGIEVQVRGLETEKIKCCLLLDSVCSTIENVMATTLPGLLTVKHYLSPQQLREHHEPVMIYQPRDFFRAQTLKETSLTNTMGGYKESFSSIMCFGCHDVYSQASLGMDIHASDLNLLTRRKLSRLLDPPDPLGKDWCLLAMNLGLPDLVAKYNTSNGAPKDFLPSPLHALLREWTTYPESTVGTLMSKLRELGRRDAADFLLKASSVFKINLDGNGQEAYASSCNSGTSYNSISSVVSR
# Epidermal growth factor receptor (Homo sapiens), sequence (P00533 whole entry): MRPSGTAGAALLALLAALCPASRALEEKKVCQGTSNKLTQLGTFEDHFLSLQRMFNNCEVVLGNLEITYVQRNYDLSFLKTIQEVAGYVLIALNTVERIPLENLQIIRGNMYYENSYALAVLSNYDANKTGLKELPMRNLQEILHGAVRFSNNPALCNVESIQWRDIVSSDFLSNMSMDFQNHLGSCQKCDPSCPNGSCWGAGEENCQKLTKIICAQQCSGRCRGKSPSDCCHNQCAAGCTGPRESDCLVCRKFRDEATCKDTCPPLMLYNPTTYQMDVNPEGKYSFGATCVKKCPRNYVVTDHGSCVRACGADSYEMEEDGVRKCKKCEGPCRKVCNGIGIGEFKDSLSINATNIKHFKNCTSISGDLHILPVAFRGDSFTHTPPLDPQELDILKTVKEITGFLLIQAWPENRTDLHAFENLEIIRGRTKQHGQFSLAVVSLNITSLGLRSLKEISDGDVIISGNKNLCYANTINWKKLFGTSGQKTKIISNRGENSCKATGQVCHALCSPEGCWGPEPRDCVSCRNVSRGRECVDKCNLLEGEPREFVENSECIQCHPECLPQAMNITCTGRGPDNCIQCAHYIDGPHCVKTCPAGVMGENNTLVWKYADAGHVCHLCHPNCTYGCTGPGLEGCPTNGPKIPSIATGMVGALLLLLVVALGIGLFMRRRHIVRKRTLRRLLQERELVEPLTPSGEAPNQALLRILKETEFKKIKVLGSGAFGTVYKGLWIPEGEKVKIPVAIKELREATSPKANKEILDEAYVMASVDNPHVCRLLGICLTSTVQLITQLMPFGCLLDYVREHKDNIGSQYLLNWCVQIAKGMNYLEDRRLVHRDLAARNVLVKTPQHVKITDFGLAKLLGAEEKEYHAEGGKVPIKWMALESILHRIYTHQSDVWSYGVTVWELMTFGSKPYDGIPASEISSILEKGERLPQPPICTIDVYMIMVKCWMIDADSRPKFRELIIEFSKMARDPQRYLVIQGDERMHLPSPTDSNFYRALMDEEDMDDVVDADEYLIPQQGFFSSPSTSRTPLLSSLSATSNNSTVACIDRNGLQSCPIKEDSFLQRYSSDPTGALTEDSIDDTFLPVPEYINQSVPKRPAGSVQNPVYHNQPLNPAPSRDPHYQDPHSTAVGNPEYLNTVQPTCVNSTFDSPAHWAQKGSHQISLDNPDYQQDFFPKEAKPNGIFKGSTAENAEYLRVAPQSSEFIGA
compound,measurement,setting,value
O=C1Nc2ccccc2/C1=C\c1c(Cl)[nH]c2ccccc12,residual activity,[1],83%
same,residual activity,[2],119%
same,residual activity,[3],83%
same,residual activity,[4],85%
same,residual activity,[5],87%
same,residual activity,[6],72%
N#C/C(=C1/Nc2ccccc2S1)c1ccnc(NCCc2cccnc2)n1,residual activity,[7],78%
same,residual activity,[3],60%
same,residual activity,[4],37%
same,residual activity,[8],19%
same,residual activity,[9],2%
N#C/C(=C\c1ccc(O)c(O)c1)C(=O)NCc1ccccc1,residual activity,[10],69%
same,residual activity,[11],88%
same,residual activity,[12],119%
same,residual activity,[8],87%
same,residual activity,[9],73%
same,residual activity,[13],125%
same,residual activity,[14],101%
NCCNc1ncc(C(N)=O)c(Nc2cccc(C(F)(F)F)c2)n1,residual activity,[10],73%
same,residual activity,[11],66%
same,residual activity,[4],60%
same,residual activity,[5],81%
same,residual activity,[6],45%
same,residual activity,[15],103%
same,residual activity,[14],76%
Fc1ccc(-c2nc3n(c2-c2ccncc2)CCS3)cc1,residual activity,[1],93%
same,residual activity,[12],83%
same,residual activity,[16],35%
same,residual activity,[2],87%
same,residual activity,[7],96%
same,residual activity,[4],91%
same,residual activity,[9],91%
same,residual activity,[15],99%
same,residual activity,[14],87%
CCOc1nc(NC(=O)Cc2cc(OC)ccc2OC)cc(N)c1C#N,residual activity,[10],138%
O=C1Cc2c([nH]c3ccc([N+](=O)[O-])cc23)-c2ccccc2N1,residual activity,[3],10%
same,residual activity,[4],7%
same,residual activity,[8],54%
same,residual activity,[9],71%
same,residual activity,[5],109%
same,residual activity,[6],103%
